In the library only some 0.82% were active in any assay of this set; here they are far more common.
C-LANA FP = inhibitors of KSHV C-LANA binding to DNA, primary screen, biochemical, fluorescence polarization, FAM-LBS DNA, MBP-C-LANA, single point. inhibition, % at 9 µM. AID 504423, 2011. Kaposi's sarcoma herpesvirus LANA C-terminal domain (residues 932-1162) DNA binding. 0.078% of 340,000 active;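 active means highest replicate inhibition at or above 60% at 9 µM, even if other replicates fall short; inactive means all replicates below 60% inhibition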;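 further: 0% = neutral control wells and 100% = 4 µM acridine orange control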
eLon inh = inhibitors of E. coli Lon protease, primary screen, biochemical, fluorescence polarization; P0A9M0; purified E. coli Lon protease; inhibition, % at 7.94 µM; 0.42% of 360,000 active; in the data active means inhibition above about 13%, passing the limit was not always enough;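 further: 0% = enzyme with probe and DMSO and 100% = no enzyme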
Keap1 Nrf2 FP = Keap1-Nrf2 protein-protein interaction inhibitors, primary screen, biochemical, fluorescence polarization, single point; Kelch-like ECH-associated protein 1 (Homo sapiens), Q14145; Keap1 Kelch-Nrf2 peptide fluorescence polarization, 1536-well; inhibition, % at 9.4 µM; 0.15% of 340,000 active; AID 504523, 2011; in the data active means inhibition above about 12%;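 further: human Keap1 Kelch domain with fluorescein labeled Nrf2 9mer peptide probe; 0% = neutral control wells and 100% = peptide positive control; higher means more block of Keap1 binding to Nrf2 peptide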
cardiac RTF act = cardiac RTF calcium sensitivity activators, primary screen, biochemical, IANBD-TnC fluorescence, EC20 calcium. AID 493008, 2010. 0.24% of 340,000 active. activation, % at 7.2 µM. IANBD-labeled TnC RTF fluorescence at EC20 calcium; 0% EC20 calcium, 100% full calcium. Troponin I, cardiac muscle (Homo sapiens) + Troponin T, cardiac muscle (Homo sapiens) + …;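 active means activation above the mean over all tested compounds plus 3 SD, cut at about 30% in these data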;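 further: rise in fluorescence read as greater calcium sensitivity of cardiac thin filaments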
Cardiac RTF inh = cardiac RTF calcium sensitivity inhibitors, primary screen, biochemical, IANBD-TnC fluorescence, EC70 calcium | Troponin I, cardiac muscle (Homo sapiens) + Troponin T, cardiac muscle (Homo sapiens) + … | IANBD-labeled cardiac RTF, Ca2+ fluorescence | inhibition, % at 7.15 µM | 0.12% of 340,000 active;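 active means inhibition above the mean inhibition of all tested compounds plus 3 SD, cut at about 17% in these data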;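 further: assay run at fixed EC70 calcium of 1.6 mM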
Keap1 Kelch bind = Keap1 Kelch domain binders by thermal stabilisation, dose response, biophysical, thermal shift, RT-PCR instrument, cherry-pick; shares compounds with Keap1 Nrf2 FP; delta Tm; active compounds read high; max delta Tm, degrees C; 8% of 400 active; AID 651823, 2012; in the data active means max delta Tm above about 0.48 degrees C
Sypro dye melt = Sypro Orange dye melt without protein, dose response, artefact control for Keap1-Nrf2 interaction inhibitor project, biochemical, thermal shift counterscreen, cherry-pick; shares compounds with Keap1 Nrf2 FP; Sypro Orange dye-only thermal melt, no protein, delta Tm; top dose 26 µM; delta Tm, degrees C (test concentration not listed); 140 tested, under 10 active;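 active means at highest dose tested, delta Tm positive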
E coli Lon conf = E. coli Lon protease inhibitor retest, confirmation, biochemical, fluorescence polarization; purified E. coli Lon; AID 602230, 2012; 31% of 1,400 active; shares compounds with eLon inh; inhibition, % at 7.94 µM; in the data active means inhibition above about 16%;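 further: 0% = enzyme with probe and DMSO and 100% = no enzyme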
* marks the source's active call; other numbers are inactive results; i = inactive; x = not tested or not shown; + = active, no number.

SMILES | C-LANA FP | eLon inh | Keap1 Nrf2 FP | cardiac RTF act | Cardiac RTF inh | E coli Lon conf | others
Cc1nn(Cc2ccccc2Cl)c(Cl)c1C(=O)O | -2.1 | 15.3* | -1.8 | -0.6 | -4.0 | -42.7
O=c1[nH]c(O)c(C=NCCc2ccccc2)c(=O)[nH]1 | 0.7 | -7.0 | 0.4 | 3.8 | -0.8 | x
CC1CN=C(NCCc2ccccc2)S1 (stereo not given) | -1.5 | -0.6 | 2.5 | 3.3 | -11.8 | x
CCCCn1c(=O)c(C(=O)NCc2ccccc2OC)c(O)c2ccccc21 | -0.3 | 66.3* | -2.1 | -7.5 | 0.1 | -1.4
COc1ccc2[nH]c(C)c(CCNCc3cccnc3)c2c1 | 13.3 | 68.6* | 8.1 | -1.6 | -4.9 | 32.9*
CC1=NCCc2c1[nH]c1cc(O)ccc21 | 168.1* | + | 101.8* | 333.6* | -431.7 | + | Keap1 Kelch bind=-0.16;Sypro dye melt=-35.5
O=c1[nH]c(O)c(/C=C2\C=Nc3ccc(OCc4ccccc4)cc32)c(=O)[nH]1 | 4.7 | 26.9* | -2.5 | 47.6* | -64.1 | 30.4*
N#Cc1ccc(CN2Cc3ccccc3-n3nncc3C2)cc1 | x | 4.0 | x | x | x | x
COc1ccc2cc(C(=O)C3CCCN(C4CCOCC4)C3)ccc2c1 (stereo not given) | -0.2 | 102.7* | -1.4 | -1.3 | -9.9 | -0.9
CN1CCN(Cc2ccc(N)cc2)CC1 | -1.3 | -3.5 | -3.0 | 1.0 | -13.4 | x
C1=C(c2c[nH]c3ccccc23)CCN(Cc2ccccc2)C1 | -3.2 | 1.5 | -2.4 | 1.5 | 3.0 | x
COC1C(C)OC(OC2CC(C)(O)Cc3cc4c(c(O)c32)C(=O)c2c(O)cc3c(c2C4=O)OC2OC3(C)C(O)C(N(C)C)C2O)C(OC)C1(C)OC (stereo not given) | 52.1 | + | -65.9 | 677.6* | i | 104.3*
O=c1[nH]c(=O)n(Cc2ccco2)c(O)c1C=NCc1ccc2c(c1)OCO2 | 0.3 | 19.7* | -3.5 | -3.7 | -8.0 | 0.3
Nc1c2c(nc3ccccc13)CCN(Cc1ccccc1)C2 | 7.9 | 197.8* | 10.5 | 17.4 | -32.9 | 1.8
CC1=C[C@@H]2c3cccc4[nH]cc(c34)C[C@H]2N(C)C1 | 16.6 | 116.1* | 14.4* | 35.8* | -39.9 | 66.5* | Keap1 Kelch bind=0
CCOC(=O)C1CCCN(c2ccc([N+](=O)[O-])c3nonc23)C1 (stereo not given) | 89.7* | 192.8* | -10.9 | 392.9* | -480.8 | 186.4*
CC(C)c1ccc(-n2c(O)c(C=NCCN3CCNCC3)c(=O)[nH]c2=S)cc1 | 3.9 | 1.5 | -5.7 | 2.0 | -7.1 | x
CC(C(=O)Nc1ccc(Br)cc1C(=O)c1ccccc1)N1CCOCC1 (stereo not given) | 1.0 | -3.0 | 0.4 | -2.7 | -5.3 | x
CN1CCN(Cc2cc(C(C)(C)C)c(O)c(C(C)(C)C)c2)CC1 | 0.8 | 25.2* | -7.7 | -6.9 | 6.5 | -9.1
CCn1c(NN=O)nc2ccccc21 | 2.6 | -6.1 | -1.5 | -1.8 | -0.1 | x
O=C(O)C1C2CCC(O2)C1C(=O)Nc1cccc(Br)c1 (stereo not given) | -0.8 | -1.7 | -5.1 | -6.2 | -4.4 | x
CS(=O)(=O)c1ccc(C2=C(CNC(=O)c3cccs3)[C@H]3CC[C@@H](C2)N3CCOc2ccccc2)cc1 | x | -3.5 | x | x | x | x
CCCCCn1c(=O)c(C(=O)NCCc2ccccc2)c(O)c2ccccc21 | 1.9 | -9.6 | 0.2 | -6.1 | -6.8 | x
Cc1ccc(N=Cc2c(O)n(C)c(=O)n(C)c2=O)cc1 | -0.3 | 46.0* | 1.7 | 1.6 | -3.1 | -11.6
CCN1CCC2(CC1)NC(=O)c1ccccc1O2 | -1.5 | 1.5 | -1.0 | 5.8 | -25.5 | x
SMILES | C-LANA FP | eLon inh | Keap1 Nrf2 FP | cardiac RTF act | Cardiac RTF inh | E coli Lon conf | others
COc1cccc(C(c2nnnn2-c2c(C)cccc2C)N2CCC(n3c(=O)[nH]c4ccccc43)CC2)c1OC (stereo not given) | x | -7.2 | x | x | x | x
COc1cc(C(O)CNC(C)C)cc(F)c1OC (stereo not given) | 0.9 | 23.3* | -0.5 | 3.2 | 1.9 | 6.9
Cc1nc2cc([N+](=O)[O-])ccc2c(=O)n1-c1ccc(Br)cc1 | 2.0 | -3.6 | -1.8 | -4.5 | -5.2 | x
O=NN(CCF)C(=O)NC1CCC(=O)NC1=O (stereo not given) | x | -10.9 | x | x | x | x
CN1C[C@H](CO)C=C2c3cccc4[nH]cc(c34)C[C@H]21 | 17.2 | 84.2* | 8.8 | 17.9 | -24.1 | 7.4
C[C@@H]1CN([C@@H](C)CO)C(=O)CCCn2nncc2CO[C@@H]1CN(C)C(=O)Oc1cccc2ccccc12 | x | -4.8 | x | x | x | x
Cc1nc2cc([N+](=O)[O-])ccc2c(=O)n1-c1ccccc1[N+](=O)[O-] | -0.4 | 15.0* | 1.6 | -1.1 | 1.4 | -6.0
